# Compound activity deposited in PubChem by National Center for Advancing Translational Sciences (NCATS).
# D2 PAM-1: human D2 receptor positive allosteric modulation | P14416 | DiscoveRx D2 beta-arrestin cells, luminescence, 90 min; 100% = 57 uM dopamine signal | potentiation, % (no concentration beside the values) | actives 0.23% (n = 360,000); in the data active = potentiation above about 50%; inconclusive = mostly about 30% to 49%
# Target sequence (P14416 whole entry, looked up): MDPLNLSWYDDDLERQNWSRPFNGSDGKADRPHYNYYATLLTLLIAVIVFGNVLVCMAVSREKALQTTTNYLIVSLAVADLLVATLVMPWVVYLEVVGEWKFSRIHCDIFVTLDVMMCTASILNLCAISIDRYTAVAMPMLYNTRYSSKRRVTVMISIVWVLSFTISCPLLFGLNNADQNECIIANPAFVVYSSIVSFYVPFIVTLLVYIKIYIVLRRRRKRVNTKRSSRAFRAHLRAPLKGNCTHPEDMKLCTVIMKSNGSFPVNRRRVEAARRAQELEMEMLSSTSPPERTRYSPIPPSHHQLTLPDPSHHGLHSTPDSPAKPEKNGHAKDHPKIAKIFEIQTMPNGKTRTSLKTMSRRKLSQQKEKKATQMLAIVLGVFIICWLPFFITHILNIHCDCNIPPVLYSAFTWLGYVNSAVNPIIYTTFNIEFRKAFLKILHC
#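 PathHunter beta-arrestin assay in DiscoveRx D2 cells. Compounds were added with an EC20 of dopamine (50 nM final) for 90 min at 37 deg C. Luminescence was read 1 h after detection reagent, with 57 uM dopamine as the EC100 control.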
# D2 ag-1: D2 dopamine receptor (human) agonism. P14416. HEK293 T-REx D2 cells, calcium flux agonist mode. activation, % at 2 µM. actives 0.53% (n = 340,000). AID 485358;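 active = activation over 3 SD above normal in the single-dose calcium agonist read, cut at about 30% in these data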; note: 0% is about no effect
#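 Calcium-flux readout, 1 cycle/sec over 180 s following compound pin transfer, in inducible HEK293 Trex D2 cells (force-coupled); dopamine controls included. Positive calcium responses during this window marked compounds as potential agonists.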
# D2 ag-2: agonists of human D2 dopamine receptor (beta-arrestin). P14416. DiscoveRx PathHunter D2 beta-arrestin, luminescence, 90 min; 100% = 57 uM dopamine signal. activation, % (test concentration not listed). actives 0.084% (n = 360,000); in the data active = activation above about 40%; inconclusive = between about 15% and that limit
#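 Agonist mode: compounds alone added to overnight-plated D2 PathHunter cells for 90 min at 37 C, with 57 uM final dopamine (EC100) defining full response. Beta-arrestin recruitment detected by chemiluminescent reagent, read after 1 h at ambient temperature.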
# D2 PAM-2: positive allosteric modulators of human D2 dopamine receptor; actives 0.34% (n = 340,000); AID 485347; HEK293 T-REx D2, calcium flux, EC20 dopamine potentiation; potentiation, % at 10 µM;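 active = potentiation over 3 SD above the plate norm, cut at about 30% in these data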; note: 0% is about no effect
#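 Using a no-wash calcium dye in inducible, force-coupled HEK293 Trex cells expressing D2, we tracked fluorescence each second for 180 s after compound, then for 180 s after EC20 dopamine to detect augmented signalling.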
# D2 antag: antagonists of human D2 dopamine receptor; actives 2% (n = 340,000); P14416; inhibition, % at 10 µM; HEK293 TREx D2 cells, calcium flux, dopamine EC80; in the data active = inhibition above about 30%; inactive = below that, where a call was filed; note: 0% is about no effect
#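 Overnight-induced (tetracycline, 30 C) HEK293 T-REx cells carrying force-coupled D2 receive a no-wash calcium dye, then compound, then EC80 dopamine at 180 s; signals are read kinetically throughout.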
# The depositor's hits bear a star; ? = inconclusive; · = no result given. Shown are actives, neighbours in structure and some others; about 2.4% of the full set was active somewhere.
SMILES,D2 PAM-1,D2 ag-1,D2 ag-2,D2 PAM-2,D2 antag
COC(=O)CC1=NN(c2ccccc2)C(=O)/C1=C\c1ccc(OC)cc1,-8.8,3.4,-5.1,2.1,56.0*
COC(=O)c1scc(-c2ccc(C)cc2)c1S(=O)(=O)Nc1cccc(C(F)(F)F)c1,·,0.7,·,-17.5,·
Cc1cccc(CNC(=O)c2ccc(Cn3c(=O)c4cccn4c4cccnc43)cc2)c1,·,0.8,·,-0.3,·
CCOC(=O)CC1C(=O)NCCN1C(=O)c1ccc(C)cc1 (configuration not stated),25.7,0.0,-3.1,-1.7,8.2
CN(C)c1ccc(C2C=C(c3ccccc3)Nc3nnnn32)cc1 (configuration not stated),·,9.8,·,11.6,·
CN1C(=CC=C2C=C(I)C(=O)C(I)=C2)C(C)(C)c2ccccc21,-0.9,6.7,-1.9,-3.6,15.5
CN(C(=O)N1CCN(c2ccccn2)CC1)c1ccccc1,7.9,0.2,1.1,-11.7,38.5*
CN(C)c1ccc(/C=C/C(=O)c2ccc3c(c2)OCO3)cc1,10.3,68.4*,-3.1,-16.5,-51.6
CCCc1cc(=O)[nH]c(SC(C)C(=O)N2c3ccccc3CC2C)n1 (configuration not stated),11.3,-0.3,5.8,-29.4,44.0*
Cc1ccc(-n2ncc(C#N)c2/N=C/N2CCN(C)CC2)cc1,-44.7,0.4,-3.2,-25.8,37.3*
O=C(CSc1nnc(NC(=O)c2cccc(F)c2)s1)NCC1CCCO1 (configuration not stated),-3.4,·,-1.0,10.5,·
CC(=O)C(C)Oc1ncn(-c2ccccc2)n1 (configuration not stated),-17.1,0.1,0.8,11.1,33.4*
COc1ccc(C2=Nn3c(nnc3-c3ccccc3OC)SC2)cc1OC,3.9,0.1,1.2,36.9*,-3.5
O=C(NCCc1ccc(Cl)cc1)c1nc(-c2cccc(F)c2)n2c1CCCCC2,·,-0.7,·,-4.4,·
Cc1cc(C(F)F)n2nc(C(=O)Nc3c(C)cccc3C)nc2n1,·,0.2,·,-8.5,·
Cc1ccc(N2CC(NC(=O)CCc3ccccc3)CC2=O)cc1 (configuration not stated),·,0.6,·,-2.0,·
O=C1CC(N2CCC(O)(c3ccc(Cl)cc3)CC2)C(=O)N1 (configuration not stated),-2.7,0.9,-4.7,15.7,31.3*
COc1cccc(-c2onc3ccc(C4(C)OCCO4)cc23)c1,25.3,0.6,?,3.4,0.3
Cc1ccc(Cl)cc1NC(=O)Cn1nc2c(cc1=O)CC(C)CC2 (configuration not stated),·,0.7,·,-2.1,·
Cc1ccc(-n2ncc(C(=O)Nc3ccc4c(c3)OCO4)c2C2CCN(C(=O)OC(C)(C)C)CC2)c(C)c1,·,-1.1,·,5.3,·
COc1ccccc1NS(=O)(=O)c1cccc(C(=O)NCC(c2ccco2)N2CCCC2)c1 (configuration not stated),-22.5,0.6,0.9,-27.2,62.6*
CCOC(=O)C1=NOC(CNC(=O)c2c(-c3ccccc3Cl)noc2C)C1 (configuration not stated),-12.7,1.0,-1.3,3.4,-8.0
NC(=O)c1noc(C(=O)N(CC(=O)NC2CCCC2)Cc2ccc3c(c2)OCO3)c1N,-9.7,1.2,-1.1,-3.0,36.7*
CCc1ccc(NC(=O)CN2C(=O)CCSc3ccccc32)cc1,·,-0.5,·,-1.6,·
COc1cc(CN2CCN(C(=O)CC(C)C)CC2)cc(OC)c1OC,3.0,-0.2,0.5,2.2,-0.7
SMILES,D2 PAM-1,D2 ag-1,D2 ag-2,D2 PAM-2,D2 antag
CCCCCOC(=O)c1ccc(Nc2nc(C(=O)OCC)nc3ccccc23)cc1,·,0.9,·,-5.0,·
O=[N+]([O-])c1ccc(Cl)c(S(=O)(=O)N2CCCCCC2)c1,70.5*,-0.3,0.1,10.3,-5.1
CC1=CC(c2ccc(Cl)cc2)n2nc(NS(=O)(=O)c3ccc(C)cc3)nc2N1 (configuration not stated),-0.3,0.1,-0.4,-3.3,-7.6
Cn1c(=O)cc(OCCCC(=O)NCCCN2CCN(Cc3ccccc3)CC2)c2ccccc21,-19.0,-0.7,-2.1,-14.3,-23.0
CSc1ccc(CCNC(=O)c2ccc3c(c2)nc2n3CCC(C)C2)cc1 (configuration not stated),·,1.2,·,-4.9,·
O=C(O)c1nc(-c2ccccc2)n(-c2ccccc2)n1,-29.7,0.0,-3.8,-11.4,-16.4
CN1/C(=C\C=C2/C(=O)Oc3ccccc3C2=O)C(C)(C)c2ccccc21,2.6,124.7*,-2.3,-12.3,68.1*
Cc1ccc(NC(=O)CN(C)C(=O)CSc2ncc(C(F)(F)F)cc2Cl)cc1,-23.2,-1.4,-3.1,-25.1,93.0*
CC[C@@]12C(=O)N(c3cccc(Br)c3)C(=O)N1[C@H](c1ccc(Br)cc1)[C@@H]1C(=O)N(C(C)(C)C)C(=O)[C@@H]12,-7.2,1.0,-3.7,-5.5,32.3*
Cc1ccccc1-c1nc(CS(=O)(=O)CC(=O)NCC(C)c2ccccc2)c(C)o1 (configuration not stated),·,·,·,-2.9,·
CCN(C(=O)COC(=O)CCC(=O)c1ccc(Cl)cc1)c1c(N)n(Cc2ccccc2)c(=O)[nH]c1=O,-2.1,·,2.8,·,·
COCCNc1nc(N2CCCCC2)c2cnn(C)c2n1,-10.1,-0.3,-3.6,35.9*,-16.2
CC1=C(C(=O)OCc2ccccc2)C(c2cccc(F)c2)NC(=O)N1 (configuration not stated),71.9*,-1.4,43.6*,1.1,2.6
COc1ccccc1-n1c(SCC(=O)NC2CCS(=O)(=O)C2)nc2cc([N+](=O)[O-])ccc21 (configuration not stated),-1.4,0.2,-0.1,-4.9,-17.6
CC(C)CCNc1nc(N)c([N+](=O)[O-])c(NCC2CCCO2)n1 (configuration not stated),-30.9,32.5*,2.3,2.0,24.2
Cc1cccc(NC(=O)Nc2nnc(N(C)Cc3ccccc3)s2)c1,·,·,·,4.1,·
CN(C)c1ccc(/C=C/C(=O)c2cccnc2)cc1,-7.0,59.1*,0.5,-8.7,-12.1
COc1ccc(C)cc1NC(=O)N(Cc1ccc(C)o1)C1CCN(C(C)=O)CC1,·,2.6,·,5.1,·
COc1ccc(C2=NS(=O)(=O)N(C)C(C(=O)N3CCC(C(N)=O)CC3)=C2)cc1,-0.6,0.6,4.0,-0.3,35.3*
Cc1ccc(NC(=O)C(C)Sc2nc(-c3ccccc3)cc(=O)[nH]2)cc1 (configuration not stated),-7.5,-0.6,-2.7,-0.8,36.5*
Cc1ccc(C(=O)O/N=C(\N)c2ccc(Br)cc2)cc1,27.7,0.9,?,-21.8,33.6*
Cc1cc(=O)oc2cc(OCC(=O)N3CCCC3)ccc12,-5.2,·,-3.3,·,·
Cc1ccccc1OCCCCN1CCCCC1,-19.5,0.9,-5.5,-16.2,49.5*
